The results in this text go back to PubChem BioAssay (NCATS).

The term viability denotes a read-out of living cells in per cent, often relative to untreated cells.

For test [1], the target named is Cytochrome P450 3A7 (Homo sapiens) (UniProt P24462). The test is described as follows: Cytochrome P450 family 3 subfamily A member 7 (CYP3A7) small molecule antagonists: luciferase biochemical qHTS assay (AID 1963596). Further: nearly all actives have a fitted effect of over 40% in size. The gist of the method:
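Enzyme-substrate mix + cpd (DMSO), 10 min RT; + NADPH regen system, 1 h RT; + luciferin detection reagent, 20 min RT; luminescence read. Proluciferin substrate, P450-Glo format, 1536-well qHTS.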
For orientation: qHTS replaces the single test concentration by a dilution series.

A short description of test [2]: Viability qHTS for spleen associated tyrosine kinase inhibitor (SYKi) drug resistant MV4-11 cells (AID 1963824). Further: nearly all actives have a fitted effect of over 35% in size. The method, boiled down:
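SYK inhibitor-resistant MV4-11 AML cells, 500 per well, added to predispensed compounds and incubated 72 hr at 37 C, 5% CO2. Viability measured by CellTiter-Glo luminescence after 10 min at room temperature.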

A short description of test [3]: Quantitative highthroughput screen to assess conditional lethalithy of NOMO1 cells grown in RPMI1640 with untreated serum (RPMI+s) (AID 1963876). Further: nearly all actives have a fitted effect of over 35% in size.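 On viability: 100% = DMSO wells and 0% = empty wells without cells.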 The gist of the method:
(§1)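 Each medium arm—HPLM with 10% dialyzed FBS, or RPMI1640 with 5 mM glucose and 10% untreated or dialyzed FBS—was screened against an 11-point, 3-fold compound titration for 48 h at 37 °C, with CellTiter-Glo luminescence as endpoint.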

Test [4] in a line: Quantitative highthroughput screen to assess conditional lethalithy of NOMO1 cells grown in RPMI1640 with dialyzed fetal bovine serum (RPMI+ds) (AID 1963877). Further: nearly all actives have a fitted effect of over 30% in size.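 On viability: series mostly up to about 46 µM; 100% = DMSO control wells and 0% = empty wells.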 The gist of the method:
as §1

Test [5] is described as follows: Quantitative highthroughput screen to assess conditional lethalithy of NOMO1 cells grown in Human Plasma-Like Medium with dialyzed fetal bovine serum (HPLM+ds) (AID 1963878). Further: nearly all actives have a fitted effect of over 35% in size.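 On viability: 100% = DMSO wells and 0% = empty wells on each plate.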 The method, boiled down:
as §1

Test [6] is described as follows: Quantitative highthroughput screen to assess conditional lethalithy of P12 Ichikawa cells grown in Human Plasma-Like Medium with dialyzed fetal bovine serum (HPLM+ds) (AID 1963879). Further: nearly all actives have a fitted effect of over 35% in size. On viability: series mostly up to about 46 µM. Conditions: Potency: viability. The gist of the method:
as §1

Test [7] can be described thus: Quantitative highthroughput screen to assess conditional lethalithy of P12 Ichikawa cells grown in RPMI1640 with dialyzed fetal bovine serum (RPMI+ds) (AID 1963880). Further: nearly all actives have a fitted effect of over 35% in size.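 On viability: 100% = DMSO wells and 0% = empty wells on each plate.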 The note with it: Potency: P12-Ichikawa viability. The method, boiled down:
as §1

Test [8] is described as follows: Quantitative highthroughput screen to assess conditional lethalithy of P12 Ichikawa cells grown in RPMI1640 with untreated serum (RPMI+s) (AID 1963881). Further: nearly all actives have a fitted effect of over 35% in size.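 On viability: series mostly up to about 46 µM; 100% = DMSO wells and 0% = empty wells without cells.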 The note with it: Potency: viability. The gist of the method: as §1
Test [9] in a line: Cellular viability qHTS for adrenocortical cancer (ACC) cell line NCI-H295R (AID 1963990). Further: nearly all actives have a fitted effect of over 60% in size. The method, boiled down: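 Luminescent ATP read-out (CellTiter-Glo, 20 min RT) after 48 h drug exposure of NCI-H295R cells; a titration up to 46 uM final. Data normalized to doxorubicin (100% inhibition) and DMSO (0%); 4-parameter fit gives IC50, max response.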
Test [10] in a line: Cellular viability qHTS for adrenocortical cancer (ACC) cell line SW-13 (AID 1963989). Further: nearly all actives have a fitted effect of over 65% in size.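 On activity (max response): cells grown in serum-free medium with ITS supplement; on the % scale 0 is the no-effect control and ±100 the full control effect.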 Conditions: SW-13 ACC cells viability, CellTiter-Glo, 48 h; activity (max response): stronger effect = lower value. The method, boiled down: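 SW-13 cells in ITS-supplemented serum-free DMEM were plated overnight, then exposed for 48 h at 37C to compound titrations (up to 46 uM final). Viability was read by CellTiter-Glo luminescence; four-parameter logistic fits gave IC50 and efficacy.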

The nature of test [11]: Quantitative highthroughput screen to assess conditional lethalithy of SEM cells grown in RPMI1640 with unreated serum (RPMI+s) (AID 1963883). Further: nearly all actives have a fitted effect of over 35% in size.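 On viability: 100% = DMSO wells and 0% = empty wells without cells.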 The gist of the method: as §1
A short description of test [12]: Quantitative highthroughput screen to assess conditional lethalithy of SEM cells grown in Human Plasma-Like Medium with dialyzed fetal bovine serum (HPLM+ds) (AID 1963882). Further: nearly all actives have a fitted effect of over 35% in size. On viability: series mostly up to about 46 µM. The gist of the method: as §1
Test [13] in a line: Quantitative highthroughput screen to assess conditional lethalithy of SEM cells grown in RPMI1640 with dialyzed fetal bovine serum (RPMI+ds) (AID 1963884). Further: nearly all actives have a fitted effect of over 35% in size.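 On viability: series mostly up to about 46 µM; 100% = DMSO control wells and 0% = empty wells without cells.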 The gist of the method:
as §1

Where “and” joins values, the source holds several entries; their conditions need not be identical. Identical values can stand only once. Results filed as inconclusive are left out. A number with no mark means an inactive call. Calls of active or inactive are those of the source. The call rests on the fitted dose curve; in most records, active means well fitted curve in the direction sought with a large enough effect; inconclusive means small, poorly fitted or top-dose-only effect, or another doubt; inactive means no such curve, though single readings can be large; an effect the other way counts as inactive or inconclusive.
Potency means the concentration at half of the fitted maximal effect.

Cytochrome P450 3A7 (Homo sapiens), sequence (P24462 whole entry, looked up): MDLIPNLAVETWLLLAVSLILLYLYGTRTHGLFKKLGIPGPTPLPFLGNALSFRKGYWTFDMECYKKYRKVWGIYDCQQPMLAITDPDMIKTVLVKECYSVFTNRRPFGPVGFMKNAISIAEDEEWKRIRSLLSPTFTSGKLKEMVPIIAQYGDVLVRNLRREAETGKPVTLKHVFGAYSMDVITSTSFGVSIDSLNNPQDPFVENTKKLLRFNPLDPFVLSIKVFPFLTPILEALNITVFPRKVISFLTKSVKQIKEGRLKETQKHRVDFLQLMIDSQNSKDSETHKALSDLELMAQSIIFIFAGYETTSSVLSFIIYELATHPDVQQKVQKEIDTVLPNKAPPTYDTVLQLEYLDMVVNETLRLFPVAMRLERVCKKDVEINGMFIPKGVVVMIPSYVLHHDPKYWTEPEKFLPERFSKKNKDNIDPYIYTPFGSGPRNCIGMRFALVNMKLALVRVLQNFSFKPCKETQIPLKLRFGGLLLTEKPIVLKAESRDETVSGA

With `Cc1ncc([N+](=O)[O-])n1C`, the Potency entry in test [1] and in test [2] was “inactive” each time.

For `CN(C)CC(=O)N1CCC(c2ccc(NC(=O)c3ncc(C#N)[nH]3)c(C3=CCCCC3)c2)CC1`, the Potency result in test [1], in [3], in [4], in test [5], in test [6] and in [7] was “inactive” each time. For the same molecule, the Potency result in test [8] was “inactive”. Moreover, in [2], the Potency was 41.1 nM (active) and 148 nM (active).

For `CN(C)C(=O)C(=O)c1cn(C)c2cc(Cl)c(C(=O)N3CCC(Cc4ccc(F)cc4)CC3)cc12`, the Potency entry in test [1] was “inactive”. Further, the Potency in test [2] is 8.2 µM (active).

For the molecule `C[C@@H]1CN(c2c(F)c(N)c3c(=O)c(C(=O)O)cn(C4CC4)c3c2F)C[C@H](C)N1`, the Potency entry in test [1], in test [2], in [3], in test [4], in test [6] and in test [9] was “inactive” throughout.

As to `CCC(=O)N1CCOc2c(cc(-c3ccc(OC)c(OC)c3)cc2OC[C@H]2CCCN(C)C2)C1`, the Potency entry in test [1] was “inactive”. Further, the Potency in test [2] was 7.31 µM (active).

Consider `CCCNC(=O)Nc1ccc(Oc2ncnc3cc(OC)c(OC)cc23)cc1Cl`, for which the Potency result in test [1], in [3], in test [4], in test [5], in test [7] and in test [8] was “inactive” each time. For the same molecule, the Potency entry in test [9] was “inactive”. Besides, in [2], the Potency was 0.517 µM (active). Also, in test [10], the activity (max response) is -6.45%.

For the molecule `CCNC(=O)N1CCCN(c2ccc(C(=O)NCCc3ccc(Cl)cc3Cl)cc2NC(=O)c2cccc(Cl)c2)CC1`, the Potency result in test [1] was “inactive”. In test [2], the Potency is 20.6 µM (active).

On to `NCCCCCC(=O)O`, for which the Potency result in test [1], in test [2], in [3], in test [4], in test [5] and in test [6] was “inactive” in each case. The Potency entry in test [7], in test [8], in test [11] and in [9] was “inactive” throughout. In addition, the activity (max response) in test [10] is 12.2% and -16.4%.

On to `CCOC(=O)N1c2ccc(C(F)(F)F)cc2[C@@H](N(Cc2cc(C(F)(F)F)cc(C(F)(F)F)c2)C(=O)OC)C[C@H]1CC`, for which the Potency entry in test [1], in test [3], in test [4], in [5], in test [7] and in [8] was “inactive” throughout. Also, the Potency entry in test [12], in [11], in test [13] and in [9] was “inactive” each time. Also, the Potency in [2] is 7.42 µM (active). The activity (max response) in test [10] was 4.35%.

Take `CC1(C)CC(=O)c2c(C(F)(F)F)nn(-c3ccc(C(N)=O)c(NC4CCC(OC(=O)CN)CC4)c3)c2C1` (stereo unspecified): the Potency in test [1] is 15.1 µM (active); in test [2], 51.7 nM (active) and 37.2 nM (active); in [3] it was 0.372 µM (active); in [4], 0.296 µM (active); in test [5], 0.332 µM (active); in [12] it was 0.264 µM (active). Also, the Potency in test [11] is 0.264 µM (active); in test [13], 0.296 µM (active); in [10] it was 0.282 µM (active); in test [9], 0.501 µM (active).

Turning to `N[C@@H](CCNCc1ccc(Cl)cc1)C(=O)N1CCCCC1`, the Potency result in [1] and in test [2] was “inactive” in each case.

As for `CS(=O)c1ccc(-c2nc(-c3ccc(F)cc3)c(-c3ccncc3)[nH]2)cc1` (stereo unspecified), the Potency result in [1] and in [9] was “inactive” in each case. The Potency in test [2] was 20.6 µM (active); in test [4] it was 6.79 µM (active); in [5], 6.05 µM (active); in [6] it was 9.59 µM (active); in [7], 8.55 µM (active); in test [8], 7.62 µM (active). The results for the Potency in [12], in [11] and in [13] were 7.62 µM (active), 2.41 µM (active) and 5.4 µM (active), respectively.

With `O=C(O)[C@@H]1C[C@H]2C[C@@H](CCc3nn[nH]n3)CC[C@H]2CN1`, the Potency result in [1] and in [2] was “inactive” throughout.

For `COc1cc2c(Oc3ccc(-c4cnc(Nc5ccc(F)cc5)n(C)c4=O)cc3F)ccnc2cc1OCCCN1CCOCC1`, the Potency result in test [1] is “inactive”. The Potency in test [2] was 58 nM (active) and 29.5 nM (active); in test [4] it was 23.5 µM (active); in test [5] it was 20.9 µM (active); in test [12], 0.166 µM (active); in test [11], 1.05 µM (active); in test [13], 0.0833 µM (active). Further, the Potency in test [10] was 15.8 µM (active); in test [9] it was 3.98 µM (active).

On to `CCC1(O)CC2c3cc(OC)c(OC)cc3CCN2CC1CC(C)C` (stereo unspecified), for which the Potency entry in [1] and in test [2] was “inactive” each time.

On to `CCN[C@H]1C[C@H](C)S(=O)(=O)c2sc(S(N)(=O)=O)cc21`, for which the Potency entry in test [1], in test [2], in test [3], in test [4], in [5] and in test [6] was “inactive” in each case. Further, the Potency result in test [7], in test [8], in test [12], in test [11], in test [13] and in test [9] was “inactive” throughout. For the same molecule, the activity (max response) in [10] was 3.89% and 5.72%.

For `Cn1ccc2cc3c(cc21)CCN3C(=O)Nc1cccnc1`, the Potency entry in [1], in test [2], in test [3], in test [4], in test [5] and in [9] was “inactive” each time. In addition, in test [10], the activity (max response) is -12.5% and 11.5%.

Turning to `NS(=O)(=O)c1cc(Cl)c(Cl)c(S(N)(=O)=O)c1`, the Potency entry in test [1], in test [2], in test [3], in test [4], in [5] and in test [6] was “inactive” throughout. The Potency result in [7], in [8] and in test [9] was “inactive” in each case. In addition, the activity (max response) in [10] was -6.34%.

For the molecule `Cc1nc2sc(C(=O)NCc3ccncc3)c(N)c2c(C)c1Cl`, the Potency entry in test [1] and in [2] was “inactive” throughout.

On to `COc1ccc(CC2c3cc(OC)c(OC)cc3CC[N+]2(C)CCC(=O)OCCCCCOC(=O)CC[N+]2(C)CCc3cc(OC)c(OC)cc3C2Cc2ccc(OC)c(OC)c2)cc1OC` (stereo unspecified), for which the Potency entry in test [1] is “inactive”. In addition, the Potency in test [2] was 18.6 µM (active); in test [3], 3.68 µM (active); in test [4], 4.63 µM (active); in test [5], 1.64 µM (active). For the same molecule, the results for the viability in [6], in [7] and in [8] were 93.9% [at 5.15 µM], 106% [at 5.15 µM] and 89.9% [at 5.15 µM], respectively. Besides, in test [10], the activity (max response) is -11.7%.
